Laboratory results reported in PubChem BioAssay (Tox21).
Inconclusive results are not listed. A number with no mark means an inactive call. The source made the active and inactive calls. Unless noted, the call rests on the fitted dose curve; in most records, active means well fitted activation curve with a large enough effect in the repeat runs; inconclusive means weak or mixed curves, or effect the other way; inactive means no such curve, though single readings can be large or run the other way.

Tested on: not listed separately
Experiment: qHTS assay to identify small molecule antagonists of the estrogen related receptor signaling pathway with the pleiotropic PPARgamma coactivator (PGC) from Tox21 10K library (AID 1224841; call rule not given here; further: actives are mostly falling curves and most rising ones were filed inactive; nearly all actives have a fitted effect of over 50% in size; further: potency means the concentration at half of the fitted maximal effect)
Conditions: PGC/ERR reporter cell line, ONE-Glo luciferase, 18 h; series mostly up to 92.4 µM; activity, negative = inhibition: at the top concentration
Method in brief: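 PGC/ERR cell line, 2,000 cells/well, pre-incubated 6 hours at 37 C, then exposed to compounds for 18 hours at 37 C; luciferase read with One-Glo luminescence after 30 min at room temperature.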
On the % scale 0 is the no-effect control and ±100 the full control effect.

Compared with `CCS(=O)(=O)c1ccc(OC)c(C(=O)OC)c1`, `NS(=O)(=O)c1cc(C(=O)O)cc(N2CCCC2)c1Oc1ccccc1` is lower in “activity, negative = inhibition” value: -1.37% [at 42.5 µM] for the first, -3.53% [at 42.5 µM] for the second.

Going from `Cc1sccc1Br` to `CN(C(=O)c1c(O)c2ccccc2n(C)c1=O)c1ccccc1`, the “activity, negative = inhibition” value falls from 1.46% [at 42.5 µM] to -19.6% [at 42.5 µM].

First: CC(=O)OCC(=O)[C@@]1(O)CCC2C3CCC4=CC(=O)CC[C@]4(C)C3[C@@H](O)C[C@@]21C (stereo partly drawn)
Second: CC(C)CCCC(C)N (stereo not drawn)
The “activity, negative = inhibition” value of the first is lower: 8.95% [at 42.5 µM] for the first, 25.1% [at 42.5 µM] for the second.

First: CC1=CC(C)C(C=O)CC1 (stereo not drawn)
Second: CCOC(=O)C(=O)OCC
The “activity, negative = inhibition” value of the first is higher: 8.81% for the first, -0.78% for the second.

Compared with `Cn1c(N)c(N=O)c(=O)n(C)c1=O`, `CCCCCSCCCCC` is higher in “activity, negative = inhibition” value: -21.8% for the first, 1.02% for the second.

For `CCCCOCCOCCOCCCC`, the “activity, negative = inhibition” value was 2.14%.

With `O=Cc1cccc([N+](=O)[O-])c1` the Potency was 24.2 µM (active).

Tested on: not listed separately
Experiment: qHTS assay to identify small molecule agonists of the estrogen related receptor signaling pathway with the pleiotropic PPARgamma coactivator (PGC) from Tox21 10K library (AID 1224842); further: nearly all actives have a fitted effect of over 15% in size
Conditions: PGC/ERR reporter cell line, luciferase ONE-Glo, 18 h; series mostly up to 92.4 µM; activation: at the top concentration
Method in brief: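 PGC/ERR reporter cell line, 2,000 cells per well, incubated 6 h at 37 C before 23 nL compound in DMSO was added. After 18 h at 37 C, One-Glo luminescence read following 30 min at room temperature.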

First: CC(C)(C)c1nnc(NS(=O)(=O)c2ccccc2)s1
Second: NS(=O)(=O)c1cc(C(=O)O)cc(N2CCCC2)c1Oc1ccccc1
The “activation” value of the first is higher: -0.533% [at 42.5 µM] for the first, -1.07% [at 42.5 µM] for the second.

Going from `c1ccc(CC2=NCCN2)cc1` to `O=C(O)CCCc1ccccc1`, the “activation” value falls from 1.1% [at 42.5 µM] to 0.2% [at 42.5 µM].

First: NS(=O)(=O)c1ccc(C(=O)O)cc1
Second: CCS(=O)(=O)c1ccc(OC)c(C(=O)OC)c1
The “activation” value of the first is lower: -1.92% [at 42.5 µM] for the first, -0.225% [at 42.5 µM] for the second.

Compared with `COc1c(N2C[C@@H]3CCCN[C@@H]3C2)c(F)cc2c(=O)c(C(=O)O)cn(C3CC3)c12`, `COc1cc(C(=O)N2CCCCCCC2)cc(OC)c1OC` is lower in “activation” value: 6.65% [at 42.5 µM] for the first, 0.267% [at 42.5 µM] for the second.

Compared with `O=C(O)c1ccccc1OP(=O)(O)O`, `CN(C(=O)c1c(O)c2ccccc2n(C)c1=O)c1ccccc1` is lower in “activation” value: 3.01% [at 42.5 µM] for the first, -5.58% [at 42.5 µM] for the second.

Compared with `O=c1[nH]c(=O)n([C@H]2C[C@H](O)[C@@H](CO)O2)cc1I`, `CC(=O)OCC(=O)[C@@]1(O)CCC2C3CCC4=CC(=O)CC[C@]4(C)C3[C@@H](O)C[C@@]21C` (stereo partly drawn) is lower in “activation” value: 13.8% [at 42.5 µM] for the first, 2.6% [at 42.5 µM] for the second.

Compared with `CCOC(=O)[C@H](CCc1ccccc1)N[C@@H](C)C(=O)N1[C@H](C(=O)O)C[C@@H]2CCC[C@@H]21`, `O=C(CCCN1CCN(c2ccccn2)CC1)c1ccc(F)cc1` is lower in “activation” value: -0.774% [at 42.5 µM] for the first, -1.13% [at 42.5 µM] for the second.

Compared with `CO/N=C(/C(=O)N[C@@H]1C(=O)N2C(C(=O)OCOC(=O)C(C)(C)C)=C(C)CS[C@H]12)c1csc(N)n1`, `CCOC(=O)c1c(C)n(C)c2ccc(O)cc12` is higher in “activation” value: 0.703% [at 42.5 µM] for the first, 1.53% [at 42.5 µM] for the second.

First: Cc1cc2c(cc1S(N)(=O)=O)S(=O)(=O)CCC2
Second: Cc1cc(O)cc2c1O[C@](C)(CCC[C@H](C)CCC[C@H](C)CCCC(C)C)CC2
The “activation” value of the first is lower: 1.73% [at 42.5 µM] for the first, 13.8% [at 42.5 µM] for the second.

Going from `Cc1sccc1Br` to `CC(C)CCCC(C)N` (stereo not drawn), the “activation” value rises from -3.56% [at 42.5 µM] to 7.04% [at 42.5 µM].

First: CCCCCCCCCCCCN(CCCCCCCCCCCC)CCCCCCCCCCCC
Second: CCCCCSCCCCC
The “activation” value of the first is lower: 0.0337% for the first, 0.314% for the second.

Going from `COC(C)(C)CCCC(C)CC=O` (stereo not drawn) to `CC(C)NC(=O)NC(C)C`, the “activation” value falls from 3.24% to -2.31%.

Going from `C=CCS(=O)(=O)O` to `CS(=O)(=O)O`, the “activation” value falls from 0.0519% to -2.5%.

Going from `COCCCOCCCOC` to `CCCCOCCOCCOCCCC`, the “activation” value falls from 2.89% to 0.747%.

Compared with `COC(=O)c1ccc(C)cc1C1=NC(C)(C(C)C)C(=O)N1` (stereo not drawn), `O=Cc1cccc([N+](=O)[O-])c1` is lower in “activation” value: 2.93% for the first, -11% for the second.

First: CC(=O)c1ccccc1O
Second: Cc1ccc(C#N)cc1
The “activation” value of the first is higher: 5.09% for the first, 0.753% for the second.

First: CC1=CC(C)C(C=O)CC1 (stereo not drawn)
Second: CCOC(=O)C(=O)OCC
The “activation” value of the first is higher: 2.79% for the first, -0.246% for the second.

In the case of `Cn1c(N)c(N=O)c(=O)n(C)c1=O`, the “activation” value is reported as -7.4%.

Biological target: Thyrotropin receptor (Homo sapiens) (UniProt P16473)
Experiment: qHTS assay to identify small molecule agonists of the thyroid stimulating hormone receptor (TSHR) signaling pathway (AID 1224843; calls by dose curve; further: nearly all actives have a fitted effect of over 45% in size)
Conditions: TSHR-HEK293 cells, cAMP HTRF, agonist mode, 30 min; series mostly up to 42.5 µM; activation: at the top concentration
Method in brief: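 TSHR-HEK293 cells in agonist mode, 30 min room-temperature step, then cAMP measured by competitive HTRF (cAMP-d2 with anti-cAMP cryptate) after 1 h at room temperature. Tested at 15 concentrations in triplicate.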

Thyrotropin receptor (Homo sapiens), sequence (P16473 whole entry, looked up): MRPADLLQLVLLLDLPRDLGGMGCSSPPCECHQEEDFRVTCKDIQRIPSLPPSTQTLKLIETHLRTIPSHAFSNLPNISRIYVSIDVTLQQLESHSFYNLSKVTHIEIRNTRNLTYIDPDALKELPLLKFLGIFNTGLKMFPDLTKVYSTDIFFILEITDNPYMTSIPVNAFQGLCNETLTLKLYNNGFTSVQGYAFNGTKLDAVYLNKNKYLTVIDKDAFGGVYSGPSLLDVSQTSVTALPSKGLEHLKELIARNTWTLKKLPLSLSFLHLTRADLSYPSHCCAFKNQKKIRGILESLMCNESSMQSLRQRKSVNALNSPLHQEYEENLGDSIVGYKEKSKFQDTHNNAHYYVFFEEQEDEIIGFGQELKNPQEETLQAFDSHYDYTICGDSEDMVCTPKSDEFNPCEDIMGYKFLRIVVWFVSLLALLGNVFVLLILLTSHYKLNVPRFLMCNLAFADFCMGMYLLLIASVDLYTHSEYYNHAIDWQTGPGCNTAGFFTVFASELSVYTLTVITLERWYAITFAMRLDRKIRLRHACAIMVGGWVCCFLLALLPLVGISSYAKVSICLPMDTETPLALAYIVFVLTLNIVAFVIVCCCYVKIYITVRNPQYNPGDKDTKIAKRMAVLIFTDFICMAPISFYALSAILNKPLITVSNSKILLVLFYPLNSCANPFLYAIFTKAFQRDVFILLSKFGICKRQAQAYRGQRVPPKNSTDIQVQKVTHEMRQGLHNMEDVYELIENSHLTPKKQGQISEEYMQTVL

Going from `CC(C)(C)c1nnc(NS(=O)(=O)c2ccccc2)s1` to `NS(=O)(=O)c1cc(C(=O)O)cc(N2CCCC2)c1Oc1ccccc1`, the “activation” value rises from -1.29% to 2.67%.

First: c1ccc(CC2=NCCN2)cc1
Second: O=C(O)CCCc1ccccc1
The “activation” value of the first is lower: -4.36% for the first, 5.61% for the second.

Compared with `NS(=O)(=O)c1ccc(C(=O)O)cc1`, `O=C(O)c1ccccc1OP(=O)(O)O` is lower in “activation” value: 6.4% for the first, -0.68% for the second.

Going from `COc1c(N2C[C@@H]3CCCN[C@@H]3C2)c(F)cc2c(=O)c(C(=O)O)cn(C3CC3)c12` to `COc1cc(C(=O)N2CCCCCCC2)cc(OC)c1OC`, the “activation” value falls from 9.6% to 1.66%.

Going from `O=c1[nH]c(=O)n([C@H]2C[C@H](O)[C@@H](CO)O2)cc1I` to `CC(=O)OCC(=O)[C@@]1(O)CCC2C3CCC4=CC(=O)CC[C@]4(C)C3[C@@H](O)C[C@@]21C` (stereo partly drawn), the “activation” value rises from -7.19% to 0.867%.

Going from `CCOC(=O)[C@H](CCc1ccccc1)N[C@@H](C)C(=O)N1[C@H](C(=O)O)C[C@@H]2CCC[C@@H]21` to `O=C(CCCN1CCN(c2ccccn2)CC1)c1ccc(F)cc1`, the “activation” value falls from 4.57% to -2.11%.

Compared with `CO/N=C(/C(=O)N[C@@H]1C(=O)N2C(C(=O)OCOC(=O)C(C)(C)C)=C(C)CS[C@H]12)c1csc(N)n1`, `CCOC(=O)c1c(C)n(C)c2ccc(O)cc12` is higher in “activation” value: -10.2% for the first, 25.2% for the second.

Compared with `Cc1cc2c(cc1S(N)(=O)=O)S(=O)(=O)CCC2`, `Cc1cc(O)cc2c1O[C@](C)(CCC[C@H](C)CCC[C@H](C)CCCC(C)C)CC2` is lower in “activation” value: 3.79% for the first, 2.92% for the second.

First: Cc1sccc1Br
Second: CC(C)CCCC(C)N (stereo not drawn)
The “activation” value of the first is higher: 6.8% for the first, -7.7% for the second.

First: CCCCCCCCCCCCN(CCCCCCCCCCCC)CCCCCCCCCCCC
Second: CCCCCSCCCCC
The “activation” value of the first is higher: 8.35% [at 92.4 µM] for the first, 7.93% [at 92.4 µM] for the second.

Going from `COC(C)(C)CCCC(C)CC=O` (stereo not drawn) to `CC(C)NC(=O)NC(C)C`, the “activation” value falls from 3.01% [at 92.4 µM] to -0.322% [at 92.4 µM].

First: C=CCS(=O)(=O)O
Second: CS(=O)(=O)O
The “activation” value of the first is lower: 0.11% [at 92.4 µM] for the first, 1.66% [at 92.4 µM] for the second.

First: COCCCOCCCOC
Second: CCCCOCCOCCOCCCC
The “activation” value of the first is lower: -0.616% [at 92.4 µM] for the first, 0.208% [at 92.4 µM] for the second.

Going from `CC(=O)c1ccccc1O` to `Cc1ccc(C#N)cc1`, the “activation” value rises from 5.64% [at 92.4 µM] to 7.67% [at 92.4 µM].

First: CC1=CC(C)C(C=O)CC1 (stereo not drawn)
Second: CCOC(=O)C(=O)OCC
The “activation” value of the first is higher: 5.14% [at 92.4 µM] for the first, 0.485% [at 92.4 µM] for the second.

With `Cn1c(N)c(N=O)c(=O)n(C)c1=O` the “activation” value was -16.9% [at 92.4 µM].
